Data published in PubChem BioAssay (NCI).
The panel holds about 79,000 compounds, 15% with a hit somewhere; the sample as a whole holds those more often. A number with no mark means an inactive call. Activity calls are given as the source filed them. No stated cut-off is given here; in the data, active means growth inhibition above about 70%; inactive means the rest.

Tests used:
[1] = NCI Yeast Anticancer Drug Screen. Data for the rad50 strain (AID 155);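 further: 0% = growth of vehicle-only cultures of the same strain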; details: S. cerevisiae rad50 strain growth inhibition, stronger effect = higher value
Method in brief: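 DNA repair mutant yeast, compound exposure, growth read-out; inhibition is taken relative to vehicle.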

[2] = NCI Yeast Anticancer Drug Screen. Data for the mec2-1 strain (AID 157); details: S. cerevisiae mec2-1 strain, stronger effect = higher value
Method in brief: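 Test agents were screened against the mec2-1 yeast strain, with defined DNA repair or cell cycle alteration. Growth was scored as inhibition against vehicle-only controls.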

[3] = NCI Yeast Anticancer Drug Screen. Data for the sgs1 mgt1 strain (AID 161);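 further: 0% = growth of cultures given vehicle only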; details: S. cerevisiae sgs1 mgt1 strain, stronger effect = higher value
Method in brief: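 Inhibition of yeast growth, normalised to vehicle-treated controls, is reported for a strain bearing genetic alterations in DNA damage repair.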

[4] = NCI Yeast Anticancer Drug Screen. Data for the cln2 rad14 strain (AID 165);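 further: 0% = growth equal to vehicle treated cultures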; details: S. cerevisiae cln2 rad14 strain, stronger effect = higher value
Method in brief: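 Growth of compound-exposed yeast (cln2 rad14 genotype) measured and expressed as inhibition relative to vehicle.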

[5] = NCI Yeast Anticancer Drug Screen. Data for the bub3 strain (AID 167); details: S. cerevisiae bub3 mutant strain, stronger effect = higher value
Method in brief: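 In this screen, a yeast mutant lacking normal mitotic checkpoint function is challenged with compound. Relative growth versus vehicle gives the inhibition value.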

[6] = NCI Yeast Anticancer Drug Screen. Data for the mlh1 rad18 strain (AID 175); details: S. cerevisiae mlh1 rad18 strain growth inhibition, stronger effect = higher value
Method in brief: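 In this whole-cell yeast screen, a strain with altered DNA damage repair is challenged with compound, and its growth is measured against matched vehicle-treated controls.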

[7] = at 5.0 µM (retest, dose inferred, filed as 0.5)
[8] = at 50.0 µM (retest, dose inferred, filed as 5.0)

| SMILES | growth inhibition [1, 7] | growth inhibition [1, 8] | growth inhibition ([1]; at 50.0 µM) | growth inhibition [2, 7] | growth inhibition [2, 8] | growth inhibition ([2]; at 50.0 µM) | growth inhibition [3, 7] | growth inhibition [3, 8] | growth inhibition ([3]; at 50.0 µM) | growth inhibition [4, 7] | growth inhibition [4, 8] | growth inhibition ([4]; at 50.0 µM) | growth inhibition [5, 7] | growth inhibition [5, 8] | growth inhibition ([5]; at 50.0 µM) | growth inhibition [6, 7] | growth inhibition [6, 8] | growth inhibition ([6]; at 50.0 µM) |
| --- | --- | --- | --- | --- | --- | --- | --- | --- | --- | --- | --- | --- | --- | --- | --- | --- | --- | --- |
| C=C(C)COc1cc(NC(=S)OC(C)C)ccc1Cl | 16% | 90% (active) | 51.8% | 16% | 93% (active) | 83.8% (active) | 8% | 88% (active) | 90.1% (active) | 6% | 86% (active) | 88.2% (active) | 20% | 93% (active) | 88.3% (active) | 12% | 92% (active) | 83.6% (active) |
| O=[N+]([O-])c1cccc(F)c1O | 5% | 87% (active) | 52.5% | 6% | 79% (active) | 33.1% | 6% | 78% (active) | 42.5% | 6% | 65% | 0.25% | 0% | 73% (active) | 11.3% | 0% | 89% (active) | 78.3% (active) |
| O=C1C(Cl)=C(Cl)C(=O)C2CC=CCC12 (configuration not stated) | 68% | 97% (active) | 99.3% (active) | 92% (active) | 99% (active) | 99.4% (active) | 92% (active) | 99% (active) | 99.6% (active) | 85% (active) | 99% (active) | 99.1% (active) | 91% (active) | 99% (active) | 99.5% (active) | 90% (active) | 99% (active) | 99.5% (active) |
| CCCCCCCCCCC(O)CN1CCN(c2cccc(Cl)c2)CC1 (configuration not stated) | 95% (active) | 98% (active) | 98.9% (active) | 99% (active) | 99% (active) | 98.7% (active) | 99% (active) | 99% (active) | 99.2% (active) | 97% (active) | 98% (active) | 97.2% (active) | 96% (active) | 99% (active) | 90.3% (active) | 99% (active) | 99% (active) | 99.2% (active) |
| CC(C)(C)CC(C)(C)c1ccc(Oc2ccc([N+](=O)[O-])cc2S(=O)(=O)O)cc1 | -2% | 21% | 14.8% | -6% | -1% | 0.05% | -1% | 32% | 64.5% | 4% | -4% | -23.4% | -2% | -13% | 5.45% | 5% | 26% | 24.7% |
| Clc1ccc(CN2CCN(Cc3ccc(Cl)cc3)C2c2ccc(Cl)cc2)cc1 | 17% | 66% | 21.9% | 4% | 58% | 34.5% | 40% | 92% (active) | 53.5% | 26% | 55% | 69.4% | 33% | 83% (active) | 28.1% | 28% | 77% (active) | 27.2% |
| COc1ccc2c(c1)O[C@H]1c3ccc(O)cc3OC[C@@H]21 | 1% | 35% | 72.7% (active) | 8% | 36% | 69.5% | -2% | 41% | 68% | 3% | 16% | 50.3% | 5% | 41% | 74.2% (active) | 1% | 53% | 84% (active) |
| COc1ccc(Oc2c(OC)cc(NCCCCCNC(C)C)c3ncccc23)cc1 | 26% | 72% (active) | 91.9% (active) | 13% | 52% | 67.9% | 37% | 85% (active) | 93.7% (active) | 19% | 48% | 57.8% | 29% | 69% | 81% (active) | 19% | 52% | 89.8% (active) |
| Cc1ccc2c(ccc3ccccc32)c1 | -23% | 42% | 74.3% (active) | 1% | 10% | 16.4% | -7% | 16% | 57.5% | -25% | -12% | 10.2% | -15% | 38% | 71% (active) | -67% | 39% | 34.6% |
| O=C(NC(Cc1ccccc1)C(=O)O)c1ccncc1 (configuration not stated) | -2% | -12% | 61.6% | -1% | -7% | 28.9% | 0% | -5% | 63.2% | -1% | -11% | 57.2% | -1% | -2% | 44.1% | -1% | -6% | 46.1% |
| Cc1ccccc1N=Nc1c(C)nn(C(N)=S)c1-c1ccccc1 | 6% | 85% (active) | 95.2% (active) | -15% | 96% (active) | 57.1% | -5% | 96% (active) | 94.8% (active) | -6% | 87% (active) | -4.5% | -3% | 97% (active) | 34.5% | 12% | 97% (active) | 96.3% (active) |
| CN=S(=O)(OCCCCCCCCCOS(=O)(=NC)c1ccc(C)cc1)c1ccc(C)cc1 (configuration not stated) | 17% | 12% | 42.5% | 14% | 6% | 70% (active) | 16% | 15% | 19.7% | 29% | -1% | -5.85% | 20% | 20% | -35.3% | 18% | 11% | -80.8% |
| Oc1cc2c(cc1C(Nc1ncccn1)c1ccc(F)cc1)OCO2 (configuration not stated) | -1% | 46% | 17.9% | -1% | 40% | 15.7% | 0% | 77% (active) | 79.7% (active) | 4% | 24% | -12% | -1% | 64% | 44.1% | 0% | 74% (active) | 43.5% |
| COc1ccc(-c2c(-c3ccccc3)c(C)nc3nc(SC)nc(SC)c23)cc1OC | 24% | 95% (active) | 95% (active) | 0% | 96% (active) | 95% (active) | 12% | 97% (active) | 94.2% (active) | -2% | 92% (active) | 94.7% (active) | -20% | 94% (active) | 94.6% (active) | 2% | 96% (active) | 94.6% (active) |
| CCOC(=O)NN(C(=O)OCC)c1ccc(N=Nc2ccc(OC)cc2)n1C | 1% | 84% (active) | 46% | -25% | 85% (active) | 60.8% | -22% | 87% (active) | 70.3% (active) | 29% | 70% (active) | 71.5% (active) | -40% | 78% (active) | 74% (active) | -32% | 77% (active) | 69.9% |
| S=c1[nH]nc(SCc2ccc(Cl)c(Cl)c2)c2[nH]cnc12 | -4% | -13% | 1.45% | -11% | -2% | 9.2% | -14% | -14% | 21.2% | -10% | -16% | 28.8% | -8% | -8% | 9.25% | -21% | -16% | 5.2% |
| C(=N\NC1=NCCN1)/c1ccc(-c2cn3cc(/C=N/NC4=NCCN4)ccc3n2)cc1 | 99% (active) | 99% (active) | 99.1% (active) | 100% (active) | 99% (active) | 97.8% (active) | 99% (active) | 100% (active) | 99.3% (active) | 92% (active) | 98% (active) | 98.1% (active) | 98% (active) | 99% (active) | 99.3% (active) | 99% (active) | 99% (active) | 99.4% (active) |
| C/C=C/CSc1cc(NC(=S)c2ccsc2C)ccc1Cl | -6% | 83% (active) | 88.2% (active) | -1% | 82% (active) | 85.8% (active) | 43% | 88% (active) | 91.2% (active) | -19% | 80% (active) | 84.3% (active) | -2% | 88% (active) | 88.6% (active) | 6% | 89% (active) | 86.8% (active) |
| CN(C)CCSCCN1c2ccccc2Sc2ccc(Cl)cc21 | -5% | 99% (active) | 57.5% | -2% | 99% (active) | 99.7% (active) | -16% | 99% (active) | 98.6% (active) | -8% | 99% (active) | 99% (active) | 4% | 99% (active) | 99.2% (active) | 5% | 99% (active) | 99.5% (active) |
